NR3A LBD binder: binders of NR3A ligand-binding domain, primary screen, biophysical, differential scanning fluorimetry, uHTS; Glutamate receptor ionotropic, NMDA 3A (GRIN3A) ligand-binding domain; NR3A LBD differential scanning fluorimetry, Tm shift; 0% = protein alone, 100% = glycine-bound protein; Tm shift relative to glycine control, % at 25 µM; 2.5% of 340,000 active; AID 1259313, 2017;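 active = melting temperature shift of at least 10% of the positive control shift, at one fixed dose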
Myeloid diff 2: induction of myeloid progenitor differentiation, primary screen, cell-based, flow cytometry, MLPCN library; ER-HoxA9 myeloid progenitors, lysozyme-GFP differentiation; calls only at 10 µM; 1% of 360,000 active; AID 624256, 2012;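 active = normalized GFP-positive differentiation at or above the plate's own cutoff, the solvent-only control mean plus 3 SD; inconclusive = no clear call, values can overlap the other calls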;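 note: cells exposed to compound for four days before flow analysis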
FAS TE block: FAS thioesterase domain inhibitors, primary screen, biochemical, fluorescence intensity, uHTS | Fatty acid synthase (Homo sapiens), P49327 | 0.67% of 360,000 active | recombinant FAS-TE, OMFH fluorogenic substrate, fluorescence endpoint | inhibition, % at 15 µM;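 active = compounds whose normalised, plate-corrected inhibition of enzyme fluorescence in the single-dose primary screen is 50% or more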
MPTP block: mitochondrial permeability transition pore inhibitors, primary screen, biochemical, isolated mouse mitochondria, absorbance. inhibition, % at 10 µM. 1.4% of 360,000 active. Ca2+ swelling absorbance, 30 min;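 active = inhibition of 50% or more, scaled per plate between neutral and stimulator controls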
rCAG RNA binder: binders of r(CAG) RNA repeats, primary screen, biochemical, fluorescence; r(CAG) RNA repeat, TO-PRO-1 dye displacement fluorescence; inhibition, % at 3 µM; 1.3% of 370,000 active; AID 651821, 2012;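 active = inhibition above the plate cutoff, the mean of all test compounds on that plate plus 3 SD, cut at about 35% in these data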;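 note: higher means more dye released from RNA so lower well fluorescence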
rCAG bind conf: small molecules binding CAG repeat RNA – biochemical, fluorescence, confirmation; 70% of 4,300 active; AID 652065, 2013; inhibition, % at 3 µM; r(CAG) RNA repeat, TO-PRO-1 dye displacement fluorescence; shares compounds with rCAG RNA binder;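 active = inhibition above a per-plate cutoff, the mean inhibition of sample wells plus 3 SD, cut at about 35% in these data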;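 note: loss of TO-PRO-1 fluorescence as compound displaces dye from 1x1 AA loop RNA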
DNA CAG counter: displacement of TO-PRO-1 from CAG DNA duplex, counter-screen for rCAG RNA repeat binder project, biochemical, fluorescence, TO-PRO-1 dye, d(CAG) DNA oligo; shares compounds with rCAG RNA binder; AID 652068, 2013; inhibition, % at 3 µM; 94% of 4,300 active; d(CAG) DNA oligo TO-PRO-1 dye displacement;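 active = inhibition above its plate's cutoff, the mean test-well inhibition plus 3 SD, cut at about 4.8% in these data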;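 note: hits displace the dye from DNA and so lower well fluorescence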
dCAG dye DR: inhibitors of DNA CAG/GTC TO-PRO-1 complex, dose response, counter-screen for rCAG RNA repeat binder project, biochemical, fluorescence, TO-PRO-1 dye; DNA CAG/GTC duplex TO-PRO-1 dye displacement fluorescence; AID 686960, 2013; shares compounds with rCAG RNA binder; 20% of 250 active; IC50, µM; in the data active = IC50 below about 10 µM
Of the large screens only hits and unclear results are named; the others gave an inactive call (follow-up assays come after a bar, where shown). This is a sample that favours compounds with a hit; in the whole collection about 5.7% have one here.

Cc1cccc(OC[C@@H](O)CN2CCC(C(O)(c3ccccc3)c3ccccc3)CC2)c1	none (no result: NR3A LBD binder, Myeloid diff 2, FAS TE block, MPTP block)
COC(=O)c1sc(N2C(=O)C(O)=C(C(=O)c3ccc(C)o3)C2c2ccc(OC)c(OC)c2)nc1C (configuration not stated)	Myeloid diff 2 inconclusive, rCAG RNA binder 37.0 | rCAG bind conf 36.0 | DNA CAG counter 9.9
COc1cccc([C@@H]2CC=C(C(=O)O)[C@H](c3ccccc3F)N2S(=O)(=O)c2ccc(C)cc2)c1	rCAG RNA binder 40.8 | rCAG bind conf 37.3 | DNA CAG counter 9.0
O=C(O)c1c(C(=O)N2N=C3/C(=C/c4ccccc4)CCCC3C2c2ccccc2)cccc1[N+](=O)[O-] (configuration not stated)	rCAG RNA binder 34.6 | rCAG bind conf 55.5 | DNA CAG counter 17.2
CN(Cc1ccc(F)cc1)C(=O)CN1C(=O)C2(OCCCO2)c2ccccc21	none (no result: NR3A LBD binder, Myeloid diff 2, FAS TE block, MPTP block)
O=C(CSc1ccc([N+](=O)[O-])cn1)Nc1ccccc1N1CCOCC1	none
O=C(O)CCN1C(=O)/C(=C\c2cccc(OCC(=O)Nc3ccc(Cl)cc3)c2)SC1=S	rCAG RNA binder 71 | rCAG bind conf 82 | DNA CAG counter 43
O=C(O)CC1S/C(=N/N=C/C=C/c2ccccc2)NC1=O (configuration not stated)	none
CCn1c(SCc2ccc(C(C)(C)C)cc2)nnc1-c1ccc(C(C)(C)C)cc1	none (no result: NR3A LBD binder, Myeloid diff 2, FAS TE block, MPTP block)
Cc1cc(N2CCN(C(=O)OC(C)(C)C)C[C@H]2C)ccc1N1CCS(=O)(=O)CC1	none (no result: NR3A LBD binder, Myeloid diff 2, FAS TE block, MPTP block)
Cc1nc(NS(=O)(=O)c2ccccc2)sc1C(=O)N/N=C/c1ccccc1	rCAG RNA binder 68.8 | rCAG bind conf 42.5 | DNA CAG counter 10.6
CCOc1ccc(-n2c(SCC(=O)Nc3ccc(S(=O)(=O)Nc4nccs4)cc3)nnc2-c2ccc(C(C)(C)C)cc2)cc1	rCAG RNA binder 59.5 (no result: NR3A LBD binder, Myeloid diff 2, FAS TE block, MPTP block) | rCAG bind conf 55.4 | DNA CAG counter 25.4
CCc1ccc(NC(=O)c2ccc3c(c2)C(=O)N(Cc2ccco2)C3=O)cc1	rCAG RNA binder 34.9 | rCAG bind conf inactive | DNA CAG counter 14.3
CCOc1ccc2nc(NC(=O)Nc3cccs3)sc2c1	NR3A LBD binder 26, rCAG RNA binder 64 | rCAG bind conf inactive | DNA CAG counter 28
Cc1noc(NS(=O)(=O)c2ccc(NC(=O)CCCOc3ccc(Cl)cc3Cl)cc2)c1C	rCAG RNA binder 87 | rCAG bind conf 73 | DNA CAG counter 38
CCOC(=O)C(C)N1C(=O)S/C(=C\c2ccc(-c3ccccc3C(=O)O)o2)C1=O (configuration not stated)	rCAG RNA binder 37 | rCAG bind conf 40 | DNA CAG counter 12
CCCCCCCCN1C(=O)[C@@H](CC(=O)NCCCOC)C[C@@]2(C(=O)OC)C1=C[C@H](C(C)(C)C)O[C@@H]2C	none (no result: NR3A LBD binder, Myeloid diff 2, FAS TE block, MPTP block)

Assay outcomes from PubChem BioAssay.
